# Inconclusive results are not listed. Entries that show only a call come without a potency. Active and inactive are the calls of the source. Unless noted, calls come from the whole dose curve; as a rule, active = well fitted curve in the direction sought with a large enough effect; inconclusive = small, poorly fitted or top-dose-only effect, or another doubt; inactive = no such curve, though single readings can be large; an effect the other way counts as inactive or inconclusive.
# How the values were obtained:
# [1] = molecular target: Pyruvate kinase (Leishmania mexicana) (UniProt Q27686); assay: qHTS Validation Assay for Inhibitors of Leishmania Mexicana Pyruvate Kinase (AID 945)
# Summary of the method: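 Purified LmPYK (E451W mutant, 0.2 nM) was incubated 1 h at room temperature with 0.5 mM PEP and 0.1 mM ADP in 50 mM imidazole pH 7.2, 50 mM KCl, 7 mM MgCl2; ATP formed was read by PKLight luminescence, normalized to DMSO wells.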
# [2] = molecular target: Hexokinase-4 (Homo sapiens) + Glucokinase regulatory protein (Homo sapiens) (UniProt P35557+Q14397); assay: qHTS assay for inhibitors of recombinant human GCK-GKRP interaction: Diaphorase-coupled assay (AID 743205)
# Chain of Hexokinase-4 (Homo sapiens) + Glucokinase regulatory protein (Homo sapiens) (P35557 whole entry, looked up): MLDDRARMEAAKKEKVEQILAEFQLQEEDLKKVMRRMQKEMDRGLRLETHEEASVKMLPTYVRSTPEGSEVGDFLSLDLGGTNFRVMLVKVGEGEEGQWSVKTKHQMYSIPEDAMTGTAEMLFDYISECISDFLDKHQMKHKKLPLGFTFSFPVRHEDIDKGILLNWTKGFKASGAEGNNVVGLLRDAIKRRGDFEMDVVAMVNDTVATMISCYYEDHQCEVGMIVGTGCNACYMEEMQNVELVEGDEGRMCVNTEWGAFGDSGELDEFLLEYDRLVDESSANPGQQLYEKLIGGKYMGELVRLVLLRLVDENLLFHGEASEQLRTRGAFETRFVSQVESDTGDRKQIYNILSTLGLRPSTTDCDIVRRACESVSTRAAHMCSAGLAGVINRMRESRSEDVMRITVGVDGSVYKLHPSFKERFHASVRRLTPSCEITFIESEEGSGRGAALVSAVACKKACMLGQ
# Chain of Hexokinase-4 (Homo sapiens) + Glucokinase regulatory protein (Homo sapiens) (Q14397 whole entry, looked up): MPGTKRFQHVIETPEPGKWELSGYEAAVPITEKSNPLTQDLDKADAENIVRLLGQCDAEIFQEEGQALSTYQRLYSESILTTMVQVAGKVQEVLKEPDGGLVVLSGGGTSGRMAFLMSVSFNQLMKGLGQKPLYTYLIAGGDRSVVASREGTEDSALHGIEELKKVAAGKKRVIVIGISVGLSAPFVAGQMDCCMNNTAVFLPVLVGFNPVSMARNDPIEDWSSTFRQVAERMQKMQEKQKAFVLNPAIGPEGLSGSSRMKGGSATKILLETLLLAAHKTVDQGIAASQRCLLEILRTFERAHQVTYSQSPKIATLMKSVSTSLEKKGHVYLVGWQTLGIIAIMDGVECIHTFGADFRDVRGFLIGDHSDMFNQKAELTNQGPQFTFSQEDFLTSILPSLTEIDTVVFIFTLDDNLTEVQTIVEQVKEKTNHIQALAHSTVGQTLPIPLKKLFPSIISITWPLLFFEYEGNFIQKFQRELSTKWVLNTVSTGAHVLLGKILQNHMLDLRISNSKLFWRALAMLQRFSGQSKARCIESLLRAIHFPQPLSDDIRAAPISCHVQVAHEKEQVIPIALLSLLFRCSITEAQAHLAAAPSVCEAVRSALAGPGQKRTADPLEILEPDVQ
# Summary of the method: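 Compounds pre-incubated 20 min with substrate, then 10 nM GST-GCK with 10 nM FLAG-GKRP added. GCK activity coupled via G6PDH and diaphorase to resorufin (5 mM glucose, 0.4 mM ATP, 0.15 mM NADP+, pH 7.6), read kinetically over 30 minutes at Ex 525/Em 590 nm.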
# [3] = molecular target: Rap guanine nucleotide exchange factor 3 (Homo sapiens) (UniProt O95398); assay: Confirmatory qHTS for agonist of cAMP-regulated guanine nucleotide exchange factor 3 (EPAC1) (AID 1645881);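 note: EPAC1 catalysed release of BODIPY-GDP from Rap1B seen as fluorescence loss; nearly all actives have a fitted effect of over 75% in size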
# Chain of Rap guanine nucleotide exchange factor 3 (Homo sapiens) (O95398 whole entry, looked up): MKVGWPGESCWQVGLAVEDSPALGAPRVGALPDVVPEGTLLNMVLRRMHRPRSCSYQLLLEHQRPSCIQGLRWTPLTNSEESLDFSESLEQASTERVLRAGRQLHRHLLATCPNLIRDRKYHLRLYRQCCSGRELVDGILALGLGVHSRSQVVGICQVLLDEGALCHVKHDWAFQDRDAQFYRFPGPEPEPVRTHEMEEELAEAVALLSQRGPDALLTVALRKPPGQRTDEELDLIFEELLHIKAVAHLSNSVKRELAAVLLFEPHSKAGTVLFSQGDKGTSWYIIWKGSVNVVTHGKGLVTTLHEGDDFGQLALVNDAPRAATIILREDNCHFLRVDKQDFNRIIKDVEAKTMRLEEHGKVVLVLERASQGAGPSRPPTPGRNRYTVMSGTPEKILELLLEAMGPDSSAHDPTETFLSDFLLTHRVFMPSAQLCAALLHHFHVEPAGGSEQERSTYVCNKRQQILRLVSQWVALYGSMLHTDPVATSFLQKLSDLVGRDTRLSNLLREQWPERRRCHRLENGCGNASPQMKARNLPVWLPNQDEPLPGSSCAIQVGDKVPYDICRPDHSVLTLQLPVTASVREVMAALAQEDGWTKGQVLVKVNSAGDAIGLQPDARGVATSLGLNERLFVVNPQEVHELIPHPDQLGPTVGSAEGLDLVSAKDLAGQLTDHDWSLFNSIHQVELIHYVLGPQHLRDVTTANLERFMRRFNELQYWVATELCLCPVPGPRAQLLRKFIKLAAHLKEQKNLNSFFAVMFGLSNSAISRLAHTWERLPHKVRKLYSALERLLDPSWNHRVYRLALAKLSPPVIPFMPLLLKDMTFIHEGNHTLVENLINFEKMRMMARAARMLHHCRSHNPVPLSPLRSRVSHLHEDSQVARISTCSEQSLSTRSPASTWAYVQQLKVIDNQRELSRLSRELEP
# [4] = molecular target: Rap guanine nucleotide exchange factor 4 (Homo sapiens) (UniProt Q8WZA2); assay: Confirmatory qHTS for agonist of cAMP-regulated guanine nucleotide exchange factor 4 (EPAC2) (AID 1645884);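 note: nucleotide exchange releases bodipy-GDP from Rap1 and this lowers its fluorescence; nearly all actives have a fitted effect of over 65% in size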
# Chain of Rap guanine nucleotide exchange factor 4 (Homo sapiens) (Q8WZA2 whole entry, looked up): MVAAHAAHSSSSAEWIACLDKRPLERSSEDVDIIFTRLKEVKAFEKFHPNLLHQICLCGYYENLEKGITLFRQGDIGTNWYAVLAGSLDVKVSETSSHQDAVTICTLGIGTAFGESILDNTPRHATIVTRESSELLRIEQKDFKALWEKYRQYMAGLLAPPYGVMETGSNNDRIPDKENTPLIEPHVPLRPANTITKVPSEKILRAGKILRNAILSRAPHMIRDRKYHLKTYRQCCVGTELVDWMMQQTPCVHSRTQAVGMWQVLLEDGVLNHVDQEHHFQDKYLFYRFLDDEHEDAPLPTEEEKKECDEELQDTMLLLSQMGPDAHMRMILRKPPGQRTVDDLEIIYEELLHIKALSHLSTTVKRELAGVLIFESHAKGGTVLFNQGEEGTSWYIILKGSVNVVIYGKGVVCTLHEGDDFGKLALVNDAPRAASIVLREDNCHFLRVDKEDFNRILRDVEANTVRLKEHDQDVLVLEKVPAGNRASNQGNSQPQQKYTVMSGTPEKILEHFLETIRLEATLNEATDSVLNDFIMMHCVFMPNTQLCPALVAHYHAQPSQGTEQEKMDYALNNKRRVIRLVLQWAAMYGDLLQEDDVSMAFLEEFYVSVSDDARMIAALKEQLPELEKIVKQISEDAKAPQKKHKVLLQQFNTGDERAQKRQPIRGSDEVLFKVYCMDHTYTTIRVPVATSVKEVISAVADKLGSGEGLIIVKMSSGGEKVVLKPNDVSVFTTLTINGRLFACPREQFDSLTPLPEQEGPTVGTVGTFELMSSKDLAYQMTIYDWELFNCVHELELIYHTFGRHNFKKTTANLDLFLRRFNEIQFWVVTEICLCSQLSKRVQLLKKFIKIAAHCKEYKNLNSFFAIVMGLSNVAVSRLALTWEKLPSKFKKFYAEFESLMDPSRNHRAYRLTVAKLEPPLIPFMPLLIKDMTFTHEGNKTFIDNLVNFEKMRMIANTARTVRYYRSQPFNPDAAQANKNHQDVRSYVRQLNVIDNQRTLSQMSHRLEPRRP
# [5] = molecular target: Rap guanine nucleotide exchange factor 4 (Homo sapiens) (UniProt Q8WZA2); assay: Confirmatory qHTS for antagonist of cAMP-regulated guanine nucleotide exchange factor 4 (EPAC2) (AID 1645885); note: potency is the fitted concentration of half-maximal effect; nearly all actives have a fitted effect of over 25% in size
# [6] = molecular target: Rap guanine nucleotide exchange factor 3 (Homo sapiens) (UniProt O95398); assay: Counterscreen qHTS for antagonist of cAMP-regulated guanine nucleotide exchange factor 3 (EPAC1) (AID 1645888);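 note: fluorescence loss as bound BODIPY-GDP is released from Rap1B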
# Summary of the method: (§1)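 Rap1B–BODIPY-GDP (250 nM) with 50 uM GDP; compounds pin-transferred to 9.74 nM–152 uM final (activator) or from 7.32 nM upwards (inhibitor). Fluorescence Ex/Em 480/540 nm read at 5 and 30 min, then after adding cAMP or buffer, at room temperature.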
# [7] = molecular target: Rap guanine nucleotide exchange factor 3 (Homo sapiens) (UniProt O95398); assay: Counterscreen qHTS for agonist of cAMP-regulated guanine nucleotide exchange factor 3 (EPAC1) (AID 1645889); note: nearly all actives have a fitted effect of over 40% in size
# Summary of the method: as §1
# [8] = qHTS Assay for Identification of Small Molecule Antagonists for Thrombopoietin (TPO) Signaling Pathway (AID 918); settings: TPO-dependent cell signaling reporter, antagonist mode; note: potency is the fitted concentration of half-maximal effect; nearly all actives have a fitted effect of over 60% in size
# Summary of the method: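 Ba/F3 (murine, hTPO-R, GPIIb-luc reporter); overnight IL-3 withdrawal; cpd + TPO 26 pM final (EC50); 24 h 37 C/5% CO2; Steadylite luminescence after 10 min RT.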
# [9] = High Content Imaging Cell-Based qHTS for Inhibitors of the mTORC1 Signaling Pathway in MEF Cells (AID 2667); note: potency is the fitted concentration of half-maximal effect
# Summary of the method: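 WT MEFs (Tsc2-/-, p53-/- re-expressing Tsc2), in DMEM + 10% FBS, were treated with compound for 24 h at 37 C. Cells were then fixed and stained for phospho-rpS6 Ser235/236 with propidium iodide as cell count. Values are % positive cells, with thresholds set against rapamycin-treated cells.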
# [10] = qHTS for compounds that reverse cellular toxicity of Amyloid beta (A-beta) peptide in yeast: LOPAC Validation Assay (AID 720559)
# Summary of the method: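 Yeast expressing toxic A-beta grown with pinned compounds at 30 C for 48 hr. Growth measured as absorbance at 600 nm; data normalized to DMSO and to an equimolar FeCl3/clioquinol mixture as positive control.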
# [11] = molecular target: Glutaminase kidney isoform, mitochondrial (Homo sapiens) (UniProt O94925); assay: qHTS for Inhibitors of Glutaminase (GLS): LOPAC Validation (AID 624146);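 note: glutamate product detected by oxidase and peroxidase coupled Amplex red fluorescence gain; nearly all actives have a fitted effect of over 60% in size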
# Chain of Glutaminase kidney isoform, mitochondrial (Homo sapiens) (O94925 whole entry, looked up, canonical isoform): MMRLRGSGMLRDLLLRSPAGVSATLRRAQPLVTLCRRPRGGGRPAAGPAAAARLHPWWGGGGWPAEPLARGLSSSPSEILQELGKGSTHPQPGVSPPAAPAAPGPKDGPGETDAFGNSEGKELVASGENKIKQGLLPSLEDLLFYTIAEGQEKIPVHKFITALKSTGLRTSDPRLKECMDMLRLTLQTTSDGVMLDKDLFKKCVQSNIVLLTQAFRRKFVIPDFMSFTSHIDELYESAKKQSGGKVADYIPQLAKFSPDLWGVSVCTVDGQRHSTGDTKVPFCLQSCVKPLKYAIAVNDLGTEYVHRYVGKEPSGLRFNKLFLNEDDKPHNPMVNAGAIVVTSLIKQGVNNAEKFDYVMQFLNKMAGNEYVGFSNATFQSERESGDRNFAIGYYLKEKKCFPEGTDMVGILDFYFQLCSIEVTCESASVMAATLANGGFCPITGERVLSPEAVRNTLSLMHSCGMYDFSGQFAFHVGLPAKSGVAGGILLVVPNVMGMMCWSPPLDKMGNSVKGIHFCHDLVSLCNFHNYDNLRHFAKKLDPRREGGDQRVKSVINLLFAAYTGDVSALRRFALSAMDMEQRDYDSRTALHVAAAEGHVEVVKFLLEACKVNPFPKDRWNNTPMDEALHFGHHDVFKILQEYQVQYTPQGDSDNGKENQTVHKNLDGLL
# Summary of the method: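 Enzyme dispensed in phosphate buffer (45 mM, pH 8.2, 0.02% Tween-20), compounds pinned in, then 1 mM L-glutamine solution and the glutamate oxidase–HRP–Amplex Red mix added; fluorescence read immediately and again after 30 min at room temperature.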
# [12] = qHTS of Trypanosoma Brucei Inhibitors: LOPAC Validation (AID 624147)
# Summary of the method: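 T. brucei PYK with substrate was exposed to pin-transferred compounds across a concentration series, then started with 130 uM ADP (final). After 45 min at room temperature, Kinase-Glo Plus luminescence was read, normalized and curve-fitted.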
# [13] = molecular target: Thioredoxin reductase 1, cytoplasmic (Rattus norvegicus) (UniProt O89049); assay: qHTS Assay for Substrates of Mammalian Selenoprotein Thioredoxin Reductase 1 (TrxR1) (AID 488772);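 note: NADPH fluorescence in the first read after selenite addition and not the 8 min delta; a drop in NADPH fluorescence below the no-compound background marks a TrxR1 substrate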
# Summary of the method: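 Quantitative HTS in Tris-HCl buffer at pH 7.5 with EDTA and Tween-20, using rat TrxR1, 400 uM NADPH and 400 uM selenite (final). A fall in initial NADPH fluorescence relative to background marked substrate behaviour.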
# [14] = qHTS profiling of the MIPE4 collection as inhibitors of Plasmodium falciparum (DD2) proliferation (AID 743345; call rule not given here); settings: P. falciparum Dd2 in erythrocytes, SYBR Green DNA, 72 h; at 28.5 µM (top of the series) unless noted
# Summary of the method: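 Erythrocytes infected with P. falciparum (0.3% parasitemia, 2.5% hematocrit) incubated with compounds 72 h at 37 C, 5% CO2. Lysis with saponin/Triton buffer containing SYBR Green I, overnight at room temperature in the dark; DNA fluorescence (485/535 nm) normalised to 0.29 uM artemisinin and DMSO.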
# [15] = HepG2 viability counterscreen (readout 2: ATP content) against the NCATS DSHEA and TCM libraries (AID 1794840)
# Summary of the method: (§2)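 HepG2 cells, 1,000/well, attached ~4 h, then exposed ~24 h at 37C to substances. Protease activity read by fluorescence of 25 uM GF-AFC (Ex/Em 380/510 nm) after 30 min; ATP then by CellTiter-Glo luminescence.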
# [16] = HepG2 viability counterscreen (readout 1: protease activity) against the NCATS DSHEA and TCM libraries (AID 1794841);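 note: cells exposed to compounds for about 24 h before the protease read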
# Summary of the method: as §2
# [17] = molecular target: Cytochrome P450 2D6 (Homo sapiens) (UniProt P10635); assay: qHTS for inhibitors of CYP2D6 against the NCATS DSHEA and TCM libraries (AID 1919972)
# Chain of Cytochrome P450 2D6 (Homo sapiens) (P10635 whole entry, looked up): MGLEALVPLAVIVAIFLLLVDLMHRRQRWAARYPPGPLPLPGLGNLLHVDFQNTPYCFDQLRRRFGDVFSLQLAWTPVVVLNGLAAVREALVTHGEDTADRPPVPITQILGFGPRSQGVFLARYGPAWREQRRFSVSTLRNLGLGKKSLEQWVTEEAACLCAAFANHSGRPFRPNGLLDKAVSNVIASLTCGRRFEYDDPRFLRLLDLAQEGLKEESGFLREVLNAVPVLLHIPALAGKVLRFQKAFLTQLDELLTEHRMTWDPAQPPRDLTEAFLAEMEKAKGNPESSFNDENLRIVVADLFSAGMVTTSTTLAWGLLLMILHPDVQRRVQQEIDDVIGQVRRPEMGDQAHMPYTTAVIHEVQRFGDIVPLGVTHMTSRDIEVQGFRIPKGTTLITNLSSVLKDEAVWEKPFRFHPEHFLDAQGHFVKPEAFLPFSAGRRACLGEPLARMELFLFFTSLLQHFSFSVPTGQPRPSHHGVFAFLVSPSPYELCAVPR
# Summary of the method: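 Luminescent P450-Glo read-out of CYP2D6 turnover of a luciferin substrate after NADPH-driven reaction of 30-45 min at room temperature. Compounds were first preincubated 15 min with enzyme at titrated concentrations; quinidine was the intraplate control.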
# [18] = KB-3-1 P-gp reporter qHTS against the NCATS DSHEA and TCM libraries (AID 1919975)
# Summary of the method: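 Parental KB-3-1 cells, 500 cells/well, in DMEM with 10% FBS, exposed 72 h at 37 C to compounds in concentration-response. Viability read by CellTiter-Glo luminescence after 30 min at room temperature.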
# [19] = molecular target: Cytochrome P450 1A2 (Homo sapiens) (UniProt P05177); assay: qHTS for inhibitors of CYPIA2 against the NCATS DSHEA and TCM libraries (AID 1919976);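 note: light from luciferin formed by CYP1A2 from a pro-luciferin substrate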
# Chain of Cytochrome P450 1A2 (Homo sapiens) (P05177 whole entry, looked up): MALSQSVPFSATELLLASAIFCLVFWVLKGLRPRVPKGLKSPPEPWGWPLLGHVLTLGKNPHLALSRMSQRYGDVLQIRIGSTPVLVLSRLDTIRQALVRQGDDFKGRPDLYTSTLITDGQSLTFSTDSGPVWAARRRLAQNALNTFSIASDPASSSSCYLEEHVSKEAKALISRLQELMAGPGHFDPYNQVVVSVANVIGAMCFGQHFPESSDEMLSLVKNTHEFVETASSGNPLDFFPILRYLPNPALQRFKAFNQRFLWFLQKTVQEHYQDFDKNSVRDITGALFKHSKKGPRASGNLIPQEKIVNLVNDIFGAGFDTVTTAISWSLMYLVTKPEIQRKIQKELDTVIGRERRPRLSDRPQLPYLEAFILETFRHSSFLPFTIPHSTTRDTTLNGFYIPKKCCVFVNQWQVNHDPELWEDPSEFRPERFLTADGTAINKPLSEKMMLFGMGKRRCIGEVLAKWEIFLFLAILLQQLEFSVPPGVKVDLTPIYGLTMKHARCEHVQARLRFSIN
# Summary of the method: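 CYP1A2 + luciferin substrate, 100 mM KPO4-type buffer; cmpd 15 min RT; 1x NADPH regen, 30-45 min RT dark; detection reagent 30 min RT; luminescence. Minus-enzyme wells as background; furafylline intraplate control.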
# [20] = qHTS Counterscreen for compound interference against the NCATS DSHEA and TCM libraries (AID 1919978); settings: firefly luciferase detection reagent interference, luminescence;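 note: compounds preincubated with 1 µM D-luciferin or buffer before detection reagent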
# Summary of the method: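 Firefly luciferase detection reagent was added after compounds (19.5 nM–39.8 uM final) had been incubated 15 min at room temperature with 1 uM D-luciferin or with 100 mM phosphate buffer alone. Luminescence was read after 30 min at room temperature.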
smiles,measurement,setting,value
N#C/C(=C\c1ccc(O)c(O)c1)C(=O)NCCCNC(=O)/C(C#N)=C/c1ccc(O)c(O)c1,outcome,[1],inactive
same,outcome,[2],inactive
CC(C)COC(=O)c1ccccc1C(=O)OCC(C)C,outcome,[3],inactive
same,outcome,[4],inactive
same,Potency,[5],37.9 µM (active)
same,outcome,[6],inactive
same,outcome,[7],inactive
O=c1oc(Cl)c(Cl)c2ccccc12,Potency,[8],12.6 µM (active)
same,Potency,[9],18.5 µM (active)
same,outcome,[10],inactive
COc1cc([C@@H]2c3cc4c(cc3[C@H](O)C3COC(=O)[C@@H]32)OCO4)cc(OC)c1OC (stereo not given in full),outcome,[11],inactive
same,outcome,[12],inactive
Nc1nc2[nH]c(=O)cnc2c(=O)[nH]1,outcome,[13],inactive
O=c1cc(-c2ccc(O)c(O)c2)oc2cc(O)cc(O)c12,"parasite growth remaining, % of DMSO control (lower = more inhibition)",[14],89.2%
C=C(C)[C@@H]1CC=C(C=O)CC1,outcome,[15],inactive
same,outcome,[16],inactive
same,outcome,[17],inactive
same,outcome,[18],inactive
same,Potency,[19],inactive
same,max response,[20],-1.03% (inactive)
